Source: PubChem BioAssay (NCI)
The panel holds about 83,000 compounds, 20% with a hit somewhere; the sample as a whole holds those more often.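 Negative percent growth values reflect cell death: -40 means 40% of the cells present at the start died, and -100 means all died.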 Unmarked numbers belong to inactive results. Activity calls are given as the source filed them. Rule for the calls: active = growth percent below 10; inactive = the rest.

Legend:
Experiment in all cases: NCI-60 one-dose screen, 48 h (100 = growth as untreated, 0 = no growth, -100 = all killed)
Settings in all cases: 10 µM unless noted
[1] = test system: RPMI-8226 leukemia
[2] = test system: OVCAR-8 ovarian
[3] = test system: OVCAR-5 ovarian
[4] = test system: OVCAR-4 ovarian
[5] = test system: SK-OV-3 ovarian
[6] = test system: IGROV1 ovarian
[7] = test system: OVCAR-3 ovarian
[8] = test system: HS 578T breast
[9] = test system: NCI/ADR-RES ovarian
[10] = test system: T-47D breast

COc1ccc(-n2nc(C(=O)NCC(=O)O)nc2-c2ccccc2)cc1
growth [1]: 112% | growth [2]: 111% | growth [3]: 100% | growth [4]: 111% | growth [5]: 111% | growth [6]: 105% | growth [7]: 116% | growth [8]: 115% | growth [9]: 118% | growth [10]: 104%

COC(=O)/C=C1\SC(=Nc2cccc(Cl)c2)N(CCc2c[nH]c3ccccc23)C1=O
growth [1]: -25% (active) | growth [2]: 51.4% | growth [3]: 73.6% | growth [4]: 62% | growth [5]: 83.8% | growth [6]: 53.7% | growth [7]: 33.3% | growth [8]: 67.4% | growth [9]: 52.4% | growth [10]: 11.9%

N#Cc1ccc(Oc2ccc3ccc(=O)oc3c2)cc1
growth [1]: 81.5% | growth [2]: 87.2% | growth [3]: 104% | growth [4]: 109% | growth [5]: 112% | growth [6]: 121% | growth [7]: 117% | growth [8]: 93.4% | growth [9]: 107% | growth [10]: 94.5%

CCOC(=O)c1ccc(Nc2ncnc3ccc(NC(=O)c4ccccc4)cc23)cc1
growth [1]: 69.2% | growth [2]: 86.7% | growth [3]: 96.2% | growth [4]: 89.2% | growth [5]: 100% | growth [6]: 103% | growth [7]: 94.4% | growth [8]: -95% (active) | growth [9]: 86.8% | growth [10]: 65.6%

CCCCc1ccc(N=Nc2ccc(OCC[N+](C)(C)C)cc2)cc1
growth [1]: 17.8% | growth [2]: 26.8% | growth [3]: 76.2% | growth [4]: 71.8% | growth [5]: 74.8% | growth [6]: 19.2% | growth [7]: 30.2% | growth [8]: 72.3% | growth [9]: 104% | growth [10]: 88.7%

COc1ccccc1-c1ccc2nc(NC(=O)Nc3cc(C(F)(F)F)cc(C(F)(F)F)c3)sc2c1
growth [1]: -15.9% (active) | growth [2]: 9.39% (active) | growth [3]: 20.5% | growth [4]: 16.5% | growth [5]: -13.2% (active) | growth [6]: 42.4% | growth [7]: 8% (active) | growth [8]: -0.697% (active) | growth [9]: 5.44% (active) | growth [10]: -13.5% (active)

O=CN1N=C(c2ccc3c(c2)OCO3)CC1c1cccc(Nc2ccnc3cc(C(F)(F)F)ccc23)c1 (stereo not given)
growth [1]: 40.2% | growth [2]: 83.8% | growth [3]: 97.7% | growth [4]: 69.6% | growth [5]: 77.4% | growth [6]: 91.8% | growth [7]: 67.4% | growth [8]: 96.1% | growth [9]: 76.8% | growth [10]: 45.8%

COc1cc(C(=O)Nc2cc(O)c(C/C=C(\C)CCC=C(C)C)c(O)c2)cc2c1O[C@]1(C)CC[C@@H](O)C(C)(C)[C@H]1C2
growth [1]: -23.6% (active) | growth [2]: 29.9% | growth [3]: 48.5% | growth [4]: 32.8% | growth [5]: 17.9% | growth [6]: 33.7% | growth [7]: 5.54% (active) | growth [8]: -1.79% (active) | growth [9]: 57.7% | growth [10]: 9.68% (active)

COc1ccc(Cl)c([N+](=O)[O-])c1
growth [1]: 106% | growth [2]: 106% | growth [3]: 102% | growth [4]: 101% | growth [5]: 98% | growth [6]: 108% | growth [7]: 112% | growth [8]: 105% | growth [9]: 102% | growth [10]: 84%

COc1ccc(-c2[nH]c3ccc(OC)cc3c2C=C(C#N)C#N)cc1
growth [1]: -11.5% (active) | growth [2]: 57.3% | growth [3]: 55.8% | growth [4]: 39.5% | growth [5]: 41.7% | growth [6]: 39.1% | growth [7]: -14.1% (active) | growth [8]: 52.4% | growth [9]: 1.87% (active) | growth [10]: 33.8%

O=c1[nH]nc(-c2ccc(Br)cc2)c2sc(NC(=S)Nc3ccc(Cl)cc3)nc12
growth [1]: 101% | growth [2]: 95.4% | growth [3]: 97.3% | growth [4]: 91.5% | growth [5]: 96.9% | growth [6]: 81.1% | growth [7]: 104% | growth [8]: -1.82% (active) | growth [9]: 80% | growth [10]: 85.9%

COc1ccc2nc(-c3ccc(Cl)cc3)cc(C(=O)N3N=C(c4ccc(N)cc4)CC3c3ccccc3)c2c1 (stereo not given)
growth [1]: 29% | growth [2]: 54% | growth [3]: 80.9% | growth [4]: 65.8% | growth [5]: 46.1% | growth [6]: 53.9% | growth [7]: 9.64% (active) | growth [8]: 48.4% | growth [9]: 15.2% | growth [10]: 38.8%

O=C(Nc1ccc(N=Cc2ccccc2O)cc1)NC1C=c2ccccc2=CC1 (stereo not given)
growth [1]: 94% | growth [2]: 95.9% | growth [3]: 103% | growth [4]: 116% | growth [5]: 103% | growth [6]: 108% | growth [7]: 99.1% | growth [8]: 102% | growth [9]: 101% | growth [10]: 91.3%

COc1cc(C2=N/C(=C\c3cc4ccccc4nc3Oc3ccccc3)C(=O)N2C(=N)N)cc(OC)c1OC
growth [1]: 86.1% | growth [2]: 33.2% | growth [3]: 80.7% | growth [4]: 24.3% | growth [5]: 44.2% | growth [6]: 82.1% | growth [7]: 76.7% | growth [8]: 33.7% | growth [9]: 52.6% | growth [10]: 49%

C=C(C)[C@@H]1CC[C@]2(C(=O)n3ccnc3)CC[C@]3(C)[C@H](CC[C@@H]4[C@@]5(C)CCCNC(C)(C)[C@@H]5CC[C@]43C)[C@@H]12
growth [1]: -51.3% (active) | growth [2]: 62.8% | growth [3]: 74.9% | growth [4]: 38.3% | growth [5]: 61.9% | growth [6]: 20.4% | growth [7]: 30.9% | growth [8]: 47.4% | growth [9]: 32.9% | growth [10]: 11.4%

CCSc1nc(Cl)c(C#N)c(-c2ccc(F)cc2)n1
growth [1]: 88.3% | growth [2]: 90.2% | growth [3]: 97.7% | growth [4]: 97.8% | growth [5]: 99.7% | growth [6]: 98.9% | growth [7]: 98% | growth [8]: 91.6% | growth [9]: 102% | growth [10]: 90%

O=C(Nc1nc2ccc(C(F)(F)F)cc2s1)c1cc(Cl)ccc1O
growth [1]: -5.53% (active) | growth [2]: 12.9% | growth [3]: 28% | growth [4]: 20.2% | growth [5]: -16.2% (active) | growth [6]: 30.8% | growth [7]: 8.08% (active) | growth [8]: 5.64% (active) | growth [9]: -4.36% (active) | growth [10]: -5.13% (active)

CC1(C)[C@@H](O)CC[C@]2(C)[C@H]3CC[C@@H]4[C@H]5[C@H](c6cn(-c7ccccc7)nn6)CC[C@]5(CO)CC[C@@]4(C)[C@]3(C)CC[C@@H]12
growth [1]: 73.2% | growth [2]: 85.2% | growth [3]: 118% | growth [4]: 98.3% | growth [5]: 103% | growth [6]: 119% | growth [7]: 88.2% | growth [8]: 94.6% | growth [9]: 80.9% | growth [10]: 63.9%

Cc1nc2sc(C(=O)Nc3ccccc3)c(N)c2cc1C(C)O (stereo not given)
growth [1]: 16.9% | growth [2]: 36.4% | growth [3]: 51.3% | growth [4]: 64.5% | growth [5]: 31% | growth [6]: 40.2% | growth [7]: 21.8% | growth [8]: 44.9% | growth [9]: 15.4% | growth [10]: 44.6%

COc1ccc2nc(-c3ccc(OC)c(OC)c3)cc(-c3nnc(SCC(=O)Nc4ccc(C(C)=O)cc4)o3)c2c1
growth [1]: 90.8% | growth [2]: 102% | growth [3]: 109% | growth [4]: 106% | growth [5]: 109% | growth [6]: 113% | growth [7]: 111% | growth [8]: 97.3% | growth [9]: 108% | growth [10]: 94.6%

O=C1NCc2ccc3c(-c4cccc(Cl)c4)c[nH]c3c21
growth [1]: 25.8% | growth [2]: 25.4% | growth [3]: 39.7% | growth [4]: 53.6% | growth [5]: 10.9% | growth [6]: 32.2% | growth [7]: -5.67% (active) | growth [8]: 31.3% | growth [9]: 6.99% (active) | growth [10]: 39%

C=C1C(=O)O[C@H]2[C@H]1CC/C(C=Nc1c(N)cc(F)cc1Br)=C\CC[C@@]1(C)O[C@@H]21
growth [1]: 12.8% | growth [2]: 78.4% | growth [3]: 103% | growth [4]: 105% | growth [5]: 87.3% | growth [6]: 60.4% | growth [7]: 50.9% | growth [8]: 90.2% | growth [9]: 109% | growth [10]: 50%

COc1cc(/C=C/CO)cc(OC)c1O[C@@H]1O[C@H](CO)[C@@H](O)[C@H](O)[C@H]1O
growth [1]: 99.3% | growth [2]: 98.8% | growth [3]: 92.4% | growth [4]: 100% | growth [5]: 100% | growth [6]: 104% | growth [7]: 108% | growth [8]: 96.4% | growth [9]: 106% | growth [10]: 93.1%

O=c1[nH]c2ccccc2cc1-c1nc2ccc(Cl)cc2[nH]1
growth [1]: -38.5% (active) | growth [2]: 57.7% | growth [3]: 100% | growth [4]: 51% | growth [5]: 14% | growth [6]: 26.5% | growth [7]: 35.5% | growth [8]: 46.1% | growth [9]: 74.4% | growth [10]: 35.1%

COc1ccc(NC(=O)Nc2ccc(Nc3nc(C)cc(Nc4ccc(C)cc4)n3)cc2)cc1
growth [1]: -45.9% (active) | growth [2]: -56.6% (active) | growth [3]: -85.7% (active) | growth [4]: -87.1% (active) | growth [5]: 69% | growth [6]: -70.5% (active) | growth [7]: -95.5% (active) | growth [8]: -21.6% (active) | growth [9]: -56.3% (active) | growth [10]: -60.1% (active)

O=c1[nH]nc(-c2ccccc2)c2sc(NC(=S)Nc3ccc(Cl)cc3)nc12
growth [1]: 87.8% | growth [2]: 89.6% | growth [3]: 98.6% | growth [4]: 91.6% | growth [5]: 62.3% | growth [6]: 94.2% | growth [7]: 97.5% | growth [8]: 102% | growth [9]: 95.3% | growth [10]: 59%
